Shown is part of a subset that was picked to be rich in hits.
DT40 TDP1 CPT – growth inhibition of DT40 Tdp1-/-;hTDP1 cells with camptothecin (screen for TDP1 inhibitors); Potency, µM (titrated, usually from 46.2 µM), without a hit: at the highest dose activity change, negative = growth inhibition, usual class: inhibitors; chicken DT40 Tdp1-/-;hTDP1 cells + 20 nM CPT, ATP luminescence, 48 h; 420,000 tested, 12% active; note: potency is the fitted concentration of half-maximal effect; nearly all actives have a fitted effect of over 55% in size
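Chicken DT40 Tdp1-/- cells stably complemented with human TDP1 were seeded at 400 cells/well in medium containing 20 nM camptothecin, exposed to pin-transferred compounds, and grown at 37 °C for at least 48 hr. Viability was read as ATP luminescence.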
TDP1 cell noCPT – qHTS for Inhibitors of human tyrosyl-DNA phosphodiesterase 1 (TDP1): qHTS in cells in absence of CPT; Potency, µM (doses to about 46.2 µM), without a hit: at the highest dose activity change, negative = growth inhibition, usual class: inhibitors; AID 686978, 2013; 420,000 tested, 15% active; DT40 Tdp1-/- hTDP1 cells, no CPT, ATP luminescence, 48 h; note: potency is the fitted concentration of half-maximal effect; nearly all actives have a fitted effect of over 55% in size
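Luminescent ATP content (CellTiter-Glo) served as the growth readout. Knockout chicken DT40 cells expressing human TDP1 were exposed to compounds without camptothecin for a minimum 48 hr at 37 °C.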
12-LOX inh – inhibitors of human 12S-lipoxygenase ALOX12; purified 12hLO, xylenol orange hydroperoxide absorbance; Potency, µM (highest dose often 108 µM), for inactives: top-dose activity change, negative = inhibition, actives largely listed as inhibitors; 580,000 tested, 1.1% active; note: potency is the fitted concentration of half-maximal effect
Target sequence (P18054 whole entry, looked up): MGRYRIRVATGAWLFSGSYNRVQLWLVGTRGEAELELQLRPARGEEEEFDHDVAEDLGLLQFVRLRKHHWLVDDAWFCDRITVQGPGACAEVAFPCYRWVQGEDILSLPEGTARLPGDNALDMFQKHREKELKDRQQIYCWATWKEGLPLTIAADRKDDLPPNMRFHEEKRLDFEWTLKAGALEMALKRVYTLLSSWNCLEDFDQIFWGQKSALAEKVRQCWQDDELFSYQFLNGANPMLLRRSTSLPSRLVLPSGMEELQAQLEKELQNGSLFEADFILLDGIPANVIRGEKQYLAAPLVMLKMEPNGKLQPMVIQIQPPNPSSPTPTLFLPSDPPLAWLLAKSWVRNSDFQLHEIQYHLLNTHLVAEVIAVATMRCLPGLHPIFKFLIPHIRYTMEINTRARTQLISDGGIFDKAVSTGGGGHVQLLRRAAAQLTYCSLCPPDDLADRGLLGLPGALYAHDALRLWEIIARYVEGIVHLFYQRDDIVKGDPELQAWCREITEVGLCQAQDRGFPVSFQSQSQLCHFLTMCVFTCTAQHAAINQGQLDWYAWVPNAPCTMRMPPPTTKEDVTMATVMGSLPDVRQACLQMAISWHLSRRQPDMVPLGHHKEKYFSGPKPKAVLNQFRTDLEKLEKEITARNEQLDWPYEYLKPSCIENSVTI
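Purified human 12hLO at 150 nM in 25 mM Hepes, 0.01% Triton X-100, pH 7.0, preincubated 15 min at room temperature with compound. Reaction started with 40 uM arachidonic acid, 30 min at room temperature. Hydroperoxide measured by Fe-xylenol orange, 573/405 nm absorbance ratio.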
HT1080 IDH1KD tx – HT-1080 IDH1 knockdown cell toxicity (counter line). HT-1080 IDH1 knockdown viability, ATP luminescence, 48 h. Potency, µM (top dose mostly 46.1 µM), for inactives: at the top dose activity, negative = toxicity, most hits filed as cytotoxic. 360,000 tested, 2% active;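 note: potency is the fitted concentration of half-maximal effect; 0% = DMSO wells and -100% = cell-free medium wells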
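In this qHTS, HT-1080 cells depleted of IDH1 are exposed for 48 h at 37 °C to compound titrations. Toxicity is scored from CellTiter-Glo luminescence, with DMSO as full viability and medium alone as none.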
HT1080-NT tox – kills 2HG-producing HT-1080-NT fibrosarcoma cells; AID 686970; HT-1080-NT fibrosarcoma viability, CellTiter-Glo ATP luminescence, 48 h; Potency, µM (series often up to 46.1 µM), for inactives: top-dose activity, negative = less viability, hits mostly cytotoxic; 360,000 tested, 1.6% active;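 note: NT is the 2HG producing partner of a matched IDH1 knockdown line; potency is the fitted concentration of half-maximal effect; 0% = DMSO-treated cells and -100% = media-only wells without cells; nearly all actives have a fitted effect of over 55% in size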
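A 48-hour cytotoxicity screen used HT-1080-NT cells plated 2 hours before compound delivery. ATP-based CellTiter-Glo luminescence measured viability, normalized to DMSO and no-cell controls.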
IL-1B inflam inh – blocks inflammasome-driven IL-1 beta release; activity change, % at 57.5 µM; 360,000 tested, 4.7% active; THP-1 LPS/ATP IL-1B secretion, AlphaLISA, 16 h; hits give low values; in the data active = activity change below about -50%; inconclusive = mostly about -30% to -49%
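THP-1 cells pretreated 1 hr with compounds (up to 57.5 uM final), then stimulated with LPS (250 ng/mL final) plus ATP (1.25 mM final); secreted IL-1B measured by AlphaLISA after 16 hr, decreased signal indicating inhibition.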
Active calls of the source: *; ? = inconclusive; . = no result given; [ ] = another dose, or the depositor's remark. Unless noted, calls come from the whole dose curve; as a rule, active = well fitted curve in the direction sought with a large enough effect; inconclusive = small, poorly fitted or top-dose-only effect, or another doubt; inactive = no such curve, though single readings can be large; an effect the other way counts as inactive or inconclusive. Unless noted, % is set by controls: 0 for no effect and ±100 for the full control effect.

SMILES	DT40 TDP1 CPT	TDP1 cell noCPT	12-LOX inh	HT1080 IDH1KD tx	HT1080-NT tox	IL-1B inflam inh
CN(C)NC1=CC(=[N+]2CCCC2)CC(C)(C)C1	11%	?	-29%	2%	4%	6
Cc1ccc2nc(-c3ccncc3)c(NC3CCCCC3)n2c1	23µM*	?	-4%	12%	14%	17
O=C(CSc1nc(-c2cccs2)cc(C(F)(F)F)n1)Nc1cc(OCC(F)(F)C(F)F)cc([N+](=O)[O-])c1	8.2µM*	12µM*	-1%	?	?	5
O=C(CCCSc1nc2ccccc2c(=O)[nH]1)c1ccc(F)cc1	12µM*	?	5%	-15%	-6%	0
CSc1ccc(Cn2c(C)c(C(=O)NCc3cccc(Cl)c3)sc2=O)cc1	?	?	4%	?	-17%	?
C=CCOc1ccccc1CNc1ccc2c(c1)OCCO2	15µM*	12µM*	.	?	?	-75*
Cc1noc2nc(C(C)C)cc(C(=O)NC3CCCc4c3[nH]c3ccccc43)c12 (configuration not stated)	.	.	32µM*	.	.	.
COc1ccc(/C=C/c2ccc(=O)n(Cc3ccccc3)n2)cc1	?	?	?	?	-16%	-156*
CC(=O)N1C(=O)C2(C(C#N)=C(N)Oc3n[nH]c(-c4ccccn4)c32)c2ccccc21 (configuration not stated)	?	18µM*	?	16%	-7%	5
Cc1ccc(F)cc1NC(=O)CCc1ncc(-c2ccc(F)cc2)o1	.	.	-3%	.	.	.
COc1ccc(-c2nc(C#N)c(NCc3ccc4c(c3)OCO4)o2)cc1	.	.	-18%	.	.	.
COc1ccc(NC2CCCN(C(=O)CN3C(=O)c4ccccc4C3=O)C2)cc1OC (configuration not stated)	?	-19%	?	10%	-7%	31
CCOc1ccc(N(Cc2ccc(OC)cc2)C(=O)c2ccco2)cc1	?	?	-23%	?	?	?
CC1O[C@@H](O[C@@H]2C(O)C[C@H](O[C@@H]3C(O)C[C@@H](OC4CC[C@@]5(C)C6CC(O)[C@@]7(C)C(C8=CC(=O)OC8)CC[C@@]7(O)C6CC[C@@H]5C4)OC3C)OC2C)CC(O)[C@H]1O (some centres not stated)	3.3µM*	1.8µM*	.	.	.	.
CC1CCCC(C)N1C(=O)c1cc(-c2ccc(Cl)c(Cl)c2)on1 (configuration not stated)	18µM*	?	3%	?	-20%	-5
O=C1Nc2cc(C(=O)NCCCN3CCCC3)ccc2S/C1=C/c1cccc(Cl)c1	6.5µM*	?	?	?	-30%	-4
CC(C)CCNC(=O)COc1ccc2c(-c3ccccc3)cc(=O)oc2c1	.	.	0%	.	.	.
Cc1cccn2c(=O)c3cc(C(=O)NCc4ccco4)c(=N)n(C4CCCC4)c3nc12	?	23µM*	-21%	10%	16%	29
CCc1c(C(=O)NC2CCC(C)CC2)csc1C (configuration not stated)	.	.	-1%	.	.	.
COc1ccc(NC(=O)c2sc3nc4c(cc3c2N)CCCCCC4)cc1Cl	?	?	-27%	.	.	.
NS(=O)(=O)c1ccc(NC(=O)/C=C/c2cn(-c3ccccc3)nc2-c2cccc(Cl)c2)cc1	?	29µM*	?	?	?	14
CCOc1ccc(-n2c(=O)c3sc4ccccc4c3n(Cc3ccc(F)cc3)c2=O)cc1	-5%	?	-25%	.	.	.
O=C(c1cc2n(n1)CC(c1ccc(Cl)cc1)OC2)N1CCN(c2ccc(F)cc2)CC1 (configuration not stated)	.	.	-16%	.	.	.
CCCCn1nnnc1CSc1nnc(-c2cccnc2)n1-c1ccccc1C	.	.	-1%	.	.	.
Cc1noc(-c2ccc(Cl)cc2)c1C(=O)O/N=C(\N)c1ccc(C(C)(C)C)cc1	?	?	-5%	?	?	-66*
SMILES	DT40 TDP1 CPT	TDP1 cell noCPT	12-LOX inh	HT1080 IDH1KD tx	HT1080-NT tox	IL-1B inflam inh
Cc1ccc(C)c(Cn2c3ccccc3c3cnn(CC(=O)NC4CCCCCC4)c(=O)c32)c1	?	13µM*	-11%	.	.	.
N#Cc1cccc(NC(=O)N2CC[C@@]3(CCCN(C(=O)c4cc(C(F)(F)F)cc(C(F)(F)F)c4)C3)C2)c1	-20%	-24%	-2%[57.4 µM]	.	.	.
COc1cc(CN2C[C@@H]3C(=O)N(C)C(=O)[C@@H]3C2)cc(OC)c1	.	.	39%	.	.	.
Cc1ccc(CSc2nnc(-c3cccc(S(=O)(=O)N4CCOCC4)c3)n2CC(C)C)cc1	13µM*	8.2µM*	-24%	-17%	-5%	?
CCOc1nc2ccccc2nc1N1CCC(C(=O)Nc2ccc(OC)cc2OC)CC1	.	.	-3%	.	.	.
C(#Cc1ccccc1)C[N+]1(CC#Cc2ccccc2)CCCC1	1.8µM*	1µM*	41%	?	-21%	?
CC1(C)CCCN(Cc2c(O)ccc3c(=O)c(-c4nc5ccccc5s4)c(N)oc23)C1	18µM*	13µM*	14%	-5%	?	55
COc1ccc(OC)c(CCNC(=O)c2cnn(-c3ccccc3)c2C2CCN(C(=O)OC(C)(C)C)CC2)c1	13µM*	23µM*	2%	.	.	.
O=C(N1CCOCC1)N1CCOC[C@H]1c1ncc(-c2ccc(OC(F)(F)F)cc2)[nH]1	.	.	-24%[176 µM]	.	.	.
CCOc1ccc(C)cc1S(=O)(=O)n1cnc2ccccc21	5.2µM*	4.1µM*	8%	13µM*	9.2µM*	0
CCOc1ccccc1C1C(C(=O)Nc2ccccc2)=C(C)Nc2nc(SCC(=O)c3ccc(C)cc3)nn21 (configuration not stated)	7.3µM*	9.2µM*	?	.	.	.
O=C(CCc1cc(Cl)no1)N(CCS(=O)(=O)N1CCOCC1)Cc1ccccn1	.	.	7.9µM*	.	.	.
CCNC(=O)C1(C)CCCN(Cc2ccc(-c3ccccc3)o2)C1 (configuration not stated)	23µM*	23µM*	-1%	-11%	8%	-25
O=C(Nc1cc(Cl)cc(Cl)c1)c1cnn2c1NC(=C1CC1)C=C2C(F)F	-25%	-19%	.	.	.	.
O=c1cc(OCc2ccccc2)cc[nH]1	2%	8%	-4%	8%	13%	-66*
CN(C)c1ccc(/C=C2\N=C(c3ccc(Cl)c([N+](=O)[O-])c3)NC2=O)cc1	?	10µM*	-13%	3%	-1%	-3
COc1cccc(CNC(=O)c2c(C)oc3ncnc(N4CCOCC4)c23)c1	14%	-1%	3%	.	.	.
COc1cc(Cl)c(C)cc1NC(=O)CSCC#N	-21%	-5%	-25%	-29%	10µM*	23
COC(=O)C(CC(C)C)NC(=O)C(Cc1ccccc1)NC(=O)C1CCCN1C(=O)OC(C)(C)C (configuration not stated)	-2%	8%	11%	-1%	2%	-71*
CS(=O)(=O)N(CC(=O)N/N=C/c1cc([N+](=O)[O-])ccc1Cl)c1ccccc1	?	18µM*	0%	2%	-1%	-6
CCc1ccc(CNC(=O)CN2C(=O)NC3(CCOCC3)C2=O)cc1	.	.	21%	.	.	.
CNC(=O)CSc1nc(-c2ccccc2)c(-c2ccccc2)o1	-27%	?	3%	-2%	-5%	2
O=C(Oc1cccc2cccnc12)c1ccc2c(c1)OCCO2	0.65µM*	1µM*	-13%	?	23µM*	-5
COc1cc(C(=O)N2CCC(Cc3nc(C(C)C)no3)CC2)cc(OC)c1OC	.	.	27%	.	.	.
